Experimental data: PubChem BioAssay (NCATS)
Active and inactive are the calls of the source. Calls come from the whole dose curve; as a rule, active = well fitted curve in the direction sought with a large enough effect; inconclusive = small, poorly fitted or top-dose-only effect, or another doubt; inactive = no such curve, though single readings can be large or run the other way.

Each molecule was assayed against Guanine nucleotide-binding protein G(i) subunit alpha-1 (Homo sapiens) (UniProt P63096) (assay: qHTS Assay for Inhibitors of RGS12 GoLoco Motif Activity (Green Fluorophore) (AID 879;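 note: 0% = labeled peptide with Gαi1 and full inhibition = labeled peptide alone without protein; negative values mean loss of peptide binding seen as reduced polarization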)). Conditions: Galphai1/FITC-RGS12 GoLoco peptide, fluorescence polarization; series mostly up to 57.1 µM; activity, negative = inhibition: at the top concentration.
Guanine nucleotide-binding protein G(i) subunit alpha-1 (Homo sapiens), sequence (P63096 whole entry, looked up): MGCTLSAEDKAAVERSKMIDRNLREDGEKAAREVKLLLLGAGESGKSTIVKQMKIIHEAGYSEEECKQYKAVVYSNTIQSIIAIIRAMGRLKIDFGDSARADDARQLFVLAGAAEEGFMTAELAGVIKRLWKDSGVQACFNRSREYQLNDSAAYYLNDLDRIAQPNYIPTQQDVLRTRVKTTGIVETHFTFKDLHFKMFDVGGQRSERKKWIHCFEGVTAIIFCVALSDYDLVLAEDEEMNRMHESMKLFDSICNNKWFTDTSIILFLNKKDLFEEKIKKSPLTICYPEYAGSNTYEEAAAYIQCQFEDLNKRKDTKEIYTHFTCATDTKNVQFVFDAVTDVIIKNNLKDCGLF
In short: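 A drop in FITC polarization marked displacement of the FITC-tagged RGS12 GoLoco peptide (10 nM) from Gαi1 (50 nM). Compounds were incubated 10 min at room temperature in Tris pH 7.5 buffer containing 150 mM NaCl, 0.1 mM GDP and 0.05% NP40; unlabeled peptide titration served as control.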

SMILES	activity, negative = inhibition	Potency
O=C(O)C1CCNCC1	-24.7% (inactive)	
CCN1C(=O)C=CC1=O	3.18% (inactive)	
CC(C)NC[C@H](O)COc1ccc(CC(N)=O)cc1		inactive
Cc1nc(N=Nc2ccc(S(=O)(=O)O)cc2S(=O)(=O)O)c(COP(=O)(O)O)c(C=O)c1O	-14.3% (inactive)	
O=c1ccc2c(OCCCCc3ccccc3)c3ccoc3cc2o1	-11.8% (inactive)	
NC(=O)c1ccccc1	3.04% (inactive)	
N=C(N)c1ccc(OCCCCCOc2ccc(C(=N)N)cc2)cc1 (tested in a mixture with another compound)	-18.8% (inactive)	
NS(=O)(=O)c1cccc2c1c([N+](=O)[O-])cc1nc(O)c(O)nc12	-18.4% (inactive)	
COc1ccc(C(=O)NCc2cccnc2)cc1C(=O)NCc1cccnc1	-5.42% (inactive)	
CCCCCCC/C=C\CCCCCCCCC(=O)O	-6.46% (inactive)	
CC(=O)C(C)=O	-10.9% (inactive)	
O=C(O)C1=CCCNC1	2.56% (inactive)	
NCCCNCCCCNCCCN	-9.18% (inactive)	
Nc1nc2[nH]c(=O)cnc2c(=O)[nH]1	8.72% (inactive)	
N[C@@H](CS(=O)O)C(=O)O	-12.2% (inactive)	
NC1(C(=O)O)CC1	6.55% (inactive)	
C=CC[C@H](N)C(=O)O	5.62% (inactive)	

SMILES	activity, negative = inhibition	Potency
O=c1[nH]c2ccccc2c2ccccc12	-12.4% (inactive)	
C=CCn1c(=O)c2c(nc(-c3ccc(S(=O)(=O)O)cc3)n2C)n(C)c1=O	11.2% (inactive)	
Nn1nnc2ccccc21	-17.3% (inactive)	
CCN(c1nc(N)c(C(=O)N=C(N)N)nc1Cl)C(C)C	-14.6% (inactive)	
NOCC(=O)O	-13.6% (inactive)	
COC(=O)[C@H](NC(=O)c1cc(-c2ccccc2)nc2ccccc12)c1ccccc1	-24.4% (inactive)	
O=c1oc(Cl)c(Cl)c2ccccc12	2.73% (inactive)	
N#C/C(=C\c1ccc(O)c(O)c1)C(=O)NCCCNC(=O)/C(C#N)=C/c1ccc(O)c(O)c1	6.47% (inactive)	
COc1ccc(-c2ccc(N)[n+](CCCC(=O)O)n2)cc1	4.64% (inactive)	
N=C(N)c1ccc(N)cc1	0.388% (inactive)	
O=C(O)c1cc(=O)cc(C(=O)O)[nH]1	-8.52% (inactive)	
O=c1[nH]c(=O)c2nc3ccccc3nc2[nH]1	-9.5% (inactive)	
O=C(O)/C(=C/c1c(C(=O)O)[nH]c2cc(Cl)cc(Cl)c12)c1ccccc1	-23.5% (inactive)	
O=c1cc(-c2ccccc2)[nH]c2nc(Cl)ccc12	-17.6% (inactive)	
Cc1cc2c(cc1Cl)N(C(=O)Nc1ccnc3ccccc13)CC2	2.28% (inactive)	
C/C(=C\c1ccc(C(=O)O)cc1)c1ccc2c(c1)C(C)(C)CCC2(C)C	-19.7% (inactive)	
